GLP-1R inv ag: inverse agonists of human GLP-1 receptor. HEK293 GLP-1R CRE-luciferase, luminescence, 24 h; GLP-1R form is constitutively active. Potency, µM (titrated, usually from 38.3 µM), for inactives: at the top dose activity change, negative = inhibition, actives largely listed as inhibitors. 410,000 tested, 1.6% active. AID 624417; note: % is set by controls: 0 for no effect and ±100 for the full control effect; nearly all actives have a fitted effect of over 55% in size
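Constitutively active GLP-1R drives a cAMP-responsive luciferase in stably transfected HEK293 cells; test compounds are added after overnight (12 h) attachment and left 24 hr, and signal loss in luminescence marks inhibition.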
Pin1 inhibitor: human Pin1 inhibition. Q13526. Pin1 FP peptide displacement, HiFluor488, 10 min. 390,000 tested, 0.009% active. Potency, µM (highest dose often 115 µM), for the others: at the top dose activity, negative = inhibition, actives largely listed as inhibitors; active = well fitted inhibition curve with a large enough effect in the polarisation, with a control signal flat, not every such curve was filed as active; inconclusive = small, poorly fitted or top-dose-only effect, or effect the other way, or a change in a side signal; inactive = no such curve, though single readings can be large or run the other way; the % refers to the polarisation; note: % is set by controls: 0 for no effect and ±100 for the full control effect
Target sequence (Q13526 whole entry, looked up): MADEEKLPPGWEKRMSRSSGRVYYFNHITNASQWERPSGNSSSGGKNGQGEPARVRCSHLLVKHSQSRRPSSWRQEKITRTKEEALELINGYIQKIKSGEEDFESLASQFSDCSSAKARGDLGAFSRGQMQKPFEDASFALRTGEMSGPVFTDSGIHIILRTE
Tb PFK inh-1: blocks T. brucei phosphofructokinase; T. brucei PFK, ADP-Glo luminescence; Potency, µM (highest dose often 57.5 µM), inactives show at the top dose activity, negative = inhibition, most hits filed as inhibitors; 330,000 tested, 0.17% active;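 note: 0% = uninhibited 1x PFK enzyme wells and -100% = no-enzyme wells; nearly all actives have a fitted effect of over 60% in size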
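ADP-Glo luminescence quantified ADP after 45 min at room temperature, with 1.25 nM T. brucei PFK, 0.1 mM ATP and 0.5 mM fructose-6-phosphate in pH 8.0 TEA buffer. qHTS titrations up to 57 µM; curves classified by quality.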
Tb PGK inh: inhibitors of T. brucei phosphoglycerate kinase; PGK/GAPDH coupled, Kinase-Glo luminescence, 60 min; AID 602233; 380,000 tested, 0.043% active; P07378; Potency, µM (top dose mostly 57.5 µM), for the others: top-dose activity change, negative = inhibition, most hits filed as inhibitors; note: % is set by controls: 0 for no effect and ±100 for the full control effect; nearly all actives have a fitted effect of over 60% in size
Target sequence (P07378 whole entry, looked up): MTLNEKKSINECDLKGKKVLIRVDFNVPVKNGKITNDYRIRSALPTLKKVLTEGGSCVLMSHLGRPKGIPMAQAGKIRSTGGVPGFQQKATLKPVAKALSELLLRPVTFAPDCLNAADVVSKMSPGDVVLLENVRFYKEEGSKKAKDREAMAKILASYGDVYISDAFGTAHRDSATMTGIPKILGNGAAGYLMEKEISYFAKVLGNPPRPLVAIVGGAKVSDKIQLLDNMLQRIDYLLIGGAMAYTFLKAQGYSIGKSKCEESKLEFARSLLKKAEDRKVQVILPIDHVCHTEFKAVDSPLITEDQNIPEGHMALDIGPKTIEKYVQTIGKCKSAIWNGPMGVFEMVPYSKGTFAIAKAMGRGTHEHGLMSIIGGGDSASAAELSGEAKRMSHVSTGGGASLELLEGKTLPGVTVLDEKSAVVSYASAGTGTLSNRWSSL
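Luminescent ATP detection (Kinase-Glo Plus) follows a 60-minute room-temperature incubation, with wells lacking PGK as controls. Buffer: 100 mM TEA (pH 7.6), 5 mM MgCl2, 0.01% Tween-20. Coupling enzyme GAPDH (100 nM final) supplies unstable 1,3-BPG in-well.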
HEK293 tox: cytotoxic in the GLP-1 receptor inverse agonist counter-screen; HEK293 cAMP-luciferase reporter cells, luminescence, 24 h; Potency, µM (top dose mostly 38.3 µM), for inactives: at the highest dose activity change, negative = inhibition, usual class: inhibitors; 410,000 tested, 0.13% active;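 note: loss of luciferase light is scored as toxicity; % is set by controls: 0 for no effect and ±100 for the full control effect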
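A 23 nL compound transfer followed 12 hours of cell culture at 37 deg C; exposure then lasted 24 hr. Luciferase assay detection reagent was dispensed and plates read for luminescence after a 12 min room-temperature wait.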
GLP-1R agonist: activates the human GLP-1 receptor; P43220; HEK293 GLP-1R CRE-luciferase, luminescence, 4-6 h; cells express a hypersensitive GLP-1R form; Potency, µM (top dose mostly 45.6 µM), inactives show at the top dose activation, actives largely listed as activators; 380,000 tested, 0.007% active; AID 624172; note: % of control where 0% means no effect
Tb PFK KinaseGlo: inhibits T. brucei PFK measured by ATP depletion | shares compounds with Tb PFK inh-1 | Potency, µM (highest dose often 57.5 µM), without a hit: top-dose inhibition | 1,100 tested, 47% active | AID 504636 | Tb PFK enzyme, ATP depletion, Kinase-Glo Plus luminescence; calls by dose curve; note: nearly all actives have a fitted effect of over 60% in size
Tb PFK inh-2: validation of T. brucei phosphofructokinase inhibitors. shares compounds with Tb PFK inh-1. purified T. brucei PFK, ADP-Glo luminescence, 45 min. Potency, µM (highest dose often 57.5 µM), inactives show at the highest dose activity change, negative = inhibition, most hits filed as inhibitors. 1,100 tested, 41% active;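 note: plate controls were full PFK enzyme control for no effect and no enzyme control for full effect; nearly all actives have a fitted effect of over 60% in size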
Starred values were filed as active, the others as inactive. The list is not random: actives were taken first. Their share in the collection is about 1.8%. Unless noted, calls come from the whole dose curve; as a rule, active = well fitted curve in the direction sought with a large enough effect; inconclusive = small, poorly fitted or top-dose-only effect, or another doubt; inactive = no such curve, though single readings can be large; an effect the other way counts as inactive or inconclusive. Potency is the fitted concentration of half-maximal effect.

`OCCOc1ccccc1` gave GLP-1R inv ag -9.9%, Pin1 inhibitor -4.9%, Tb PFK inh-1 -1.1%, Tb PGK inh 2.1%, HEK293 tox -19.4% and GLP-1R agonist -5.0%.
For Cc1cc(C)c2c(=O)n(CC(=O)Nc3ccc(Br)c(C)c3)sc2n1 the results were GLP-1R inv ag 14.9%, Pin1 inhibitor 1.9%, Tb PFK inh-1 13.5µM*, Tb PGK inh -8.3%, HEK293 tox 0.1%, GLP-1R agonist -0.6%, Tb PFK KinaseGlo 2.69µM* and Tb PFK inh-2 3.01µM*.
CCOC(=O)Cn1c(=N)n(CCOc2cccc(C)c2)c2ccccc21 was read as GLP-1R inv ag -9.4%, Pin1 inhibitor 2.3%, Tb PFK inh-1 13.5µM*, Tb PGK inh -2.8%, HEK293 tox -19.5%, GLP-1R agonist 1.2%, Tb PFK KinaseGlo 10.7µM* and Tb PFK inh-2 13.5µM*.
Screening O=C1C=C2C=CC3C[C@@]2(O1)C1CCCCN31 (stereo partly drawn) returned GLP-1R agonist -2.5%.
For COc1cc(/C=C(\C#N)C(=O)NCC2CCCO2)ccc1OC(=O)c1ccco1 (stereo not drawn) the results were GLP-1R inv ag 5.1%, Pin1 inhibitor 2.0%, Tb PFK inh-1 inconclusive, Tb PGK inh inactive, HEK293 tox inconclusive, GLP-1R agonist -31.3%, Tb PFK KinaseGlo -30.3% and Tb PFK inh-2 inconclusive.
For CN1CCc2cccc3c2[C@H]1Cc1ccc(O)c(O)c1-3 the results were GLP-1R inv ag 9.5%, Pin1 inhibitor inconclusive, Tb PFK inh-1 1.9µM*, Tb PGK inh -1.8%, HEK293 tox inconclusive, GLP-1R agonist -3.9%, Tb PFK KinaseGlo 2.69µM* and Tb PFK inh-2 6.75µM*.
`CCOC(=O)CN(C(=O)CSc1nnc(CNc2ccc(F)cc2)o1)c1ccccc1` gave GLP-1R inv ag inconclusive, Pin1 inhibitor -5.8%, Tb PFK inh-1 23.9µM*, Tb PGK inh inactive, HEK293 tox -14.7%, GLP-1R agonist -3.0%, Tb PFK KinaseGlo 13.5µM* and Tb PFK inh-2 26.9µM*.
For N#CCSc1nnc(CNc2cccc(Cl)c2)o1 the results were GLP-1R inv ag 2.7%, Pin1 inhibitor -1.9%, Tb PFK inh-1 23.9µM*, Tb PGK inh 1.5%, HEK293 tox -7.7%, GLP-1R agonist -1.0%, Tb PFK KinaseGlo 13.5µM* and Tb PFK inh-2 21.3µM*.
Screening CN(CCc1ccccc1)C(=O)c1ccc(NC(=O)Cc2cccc([N+](=O)[O-])c2)cc1 returned GLP-1R inv ag inconclusive, Pin1 inhibitor -5.9%, Tb PFK inh-1 -24.3%, Tb PGK inh -7.6%, HEK293 tox inconclusive and GLP-1R agonist 2.7%.
`COc1ccccc1S(=O)(=O)N(C)C[C@@H]1Oc2cc(C#CCC(C)C)ccc2S(=O)(=O)N([C@H](C)CO)C[C@@H]1C` gave GLP-1R inv ag inconclusive, Tb PGK inh -0.9%, HEK293 tox -19.3% and GLP-1R agonist 7.0%.
For CC(O)(CS(=O)(=O)c1cccc(C(F)(F)F)c1)C(=O)Nc1ccc(C(F)(F)F)cc1 (stereo not drawn) the results were GLP-1R inv ag 0.0%, Pin1 inhibitor -11.8%, Tb PFK inh-1 -1.2%, Tb PGK inh -7.8%, HEK293 tox 3.5% and GLP-1R agonist 7.4%.
For Cc1cc(C)c(C)c(S(=O)(=O)N2CCC(C(=O)N(C)Cc3nc4ccccc4c(=O)[nH]3)CC2)c1C the results were GLP-1R inv ag inconclusive, Pin1 inhibitor 7.0%, Tb PGK inh -0.8%, HEK293 tox inconclusive and GLP-1R agonist -46.3%.
`O=C(OCc1cc(=O)n2nc(C3CC3)sc2n1)c1ccc(NC(=O)c2ccccc2Cl)cc1` gave GLP-1R inv ag -8.2%, Pin1 inhibitor inconclusive, Tb PGK inh -5.4% and HEK293 tox -3.2%.
For Cc1ccc2nc(Cl)c3nnnn3c2c1 the results were GLP-1R inv ag -13.3%, Pin1 inhibitor inconclusive, Tb PFK inh-1 -15.2%, Tb PGK inh -10.2%, HEK293 tox inconclusive and GLP-1R agonist -4.4%.
For CC(=O)O[C@H]1C[C@H](O[C@H]2[C@@H](O)CC(O[C@H]3[C@@H](O)C[C@H](O[C@H]4CC[C@@]5(C)[C@H](CC[C@@H]6[C@@H]5CC[C@]5(C)[C@@H](C7=CC(=O)OC7)CC[C@]65O)C4)O[C@@H]3C)O[C@@H]2C)O[C@H](C)[C@H]1O[C@@H]1O[C@H](CO)[C@@H](O)[C@H](O)[C@H]1O (stereo partly drawn) the results were GLP-1R agonist -4.8%.
Screening CCc1nn2c(N)c(/C=C3\C=Nc4ccccc43)c(=O)nc2s1 returned GLP-1R inv ag 2.1%, Pin1 inhibitor 142.5%, Tb PFK inh-1 inconclusive, Tb PGK inh -11.3%, HEK293 tox inconclusive, GLP-1R agonist 2.6%, Tb PFK KinaseGlo -26.0% and Tb PFK inh-2 inconclusive.
O[C@@H]1CCCN2CCc3c([nH]c4ccccc34)[C@H]12 was read as GLP-1R inv ag 5.3%, Pin1 inhibitor inconclusive, Tb PGK inh -0.3%, HEK293 tox 7.0% and GLP-1R agonist -2.7%.
For O=C(CC1SC(=O)N(c2ccccc2)C1=O)Nc1ccc(Br)cc1 (stereo not drawn) the results were GLP-1R inv ag 32.1%, Pin1 inhibitor -4.3%, Tb PFK inh-1 19µM*, Tb PGK inh 2.0%, HEK293 tox 15.5%, GLP-1R agonist -2.8%, Tb PFK KinaseGlo inconclusive and Tb PFK inh-2 inconclusive.
For COc1ccc(NS(=O)(=O)c2ccc(C)c(NC(=O)CN3C(=O)NC4(CCCC4)C3=O)c2)cc1 the results were GLP-1R inv ag -2.1%, Pin1 inhibitor -11.5%, Tb PFK inh-1 inconclusive, Tb PGK inh -7.4%, HEK293 tox -3.5%, GLP-1R agonist 14.4%, Tb PFK KinaseGlo -27.4% and Tb PFK inh-2 inconclusive.
`CCCCC(=O)Nc1c(C(=O)N2CCN(c3ccccc3F)CC2)oc2ccccc12` gave GLP-1R inv ag inconclusive, Pin1 inhibitor 5.6%, Tb PGK inh -3.2% and HEK293 tox -14.2%.
For CCOC(=O)c1[nH]c(C)c(/C(O)=C2\C(=O)C(=O)N(CCCn3ccnc3)C2c2ccncc2)c1C (stereo not drawn) the results were GLP-1R inv ag -12.5%, Pin1 inhibitor -7.1%, Tb PFK inh-1 23.9µM*, Tb PGK inh -5.2%, HEK293 tox -12.6%, GLP-1R agonist -15.7%, Tb PFK KinaseGlo 12µM* and Tb PFK inh-2 26.9µM*.

Screening results deposited in PubChem BioAssay by National Center for Advancing Translational Sciences (NCATS).
